From PubChem BioAssay (NCI)
This is part of a sample that, as a whole, favours compounds with a hit. Of some 83,000 tested, about 20% had one in any assay.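 Single-concentration screen, 48 h exposure, 96-well plates. Endpoint: percent growth. Below 10 = active.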 Activity calls are given as the source filed them.

Tested on: SR leukemia
Test: NCI-60 one-dose screen, 48 h (100 = growth as untreated, 0 = no growth, -100 = all killed)
Details: 10 µM unless noted
Method: Growth inhibition of the SR human tumor cell line is measured as a screen for anti-cancer activity. Cells are grown in 96 well plates and exposed to the test compound for 48 hours. Compounds are tested at a single concentration, which is 10^-5 M for most compounds. The reported endpoint is percent growth (GI% or GIPRCNT), where numbers from 0 - 100% represent growth inhibition, and numbers from -100% - 0 represent cell death. For example, a value of 40 represents 60% growth inhibition. A value of 0 means no net growth occurred over the course of the experiment. A value of -40 indicates 40% of cells at the beginning of the experiment died by the end of the experiment. A value of -100 means all cells are dead at the end of the experiment.
NCI-60 Human Tumor Cell Lines Screen was performed using the standard one-dose NCI protocol, which is described in more detail at https://dtp.cancer.gov/discovery_development/nci-60/default.htm.
Compounds with GIPRCNT values below 10 were considered active. Activity score was based on GIPRCNT using the following formula: […]
Score is 0 for GIPRCNT values of 100 or above, 50 for GIPRCNT values of 0, and 100 for GIPRCNT values of -100.

Row | SMILES | growth
1 | O=S(=O)(NCCNc1nccc(-c2c(-c3cccc(O)c3)nc3occn23)n1)c1ccc(Cl)cc1 | 106% (inactive)
2 | C=C(C)[C@@H]1CC[C@]2(C(=O)N[C@@H](Cc3ccccc3)C(=O)OC)CC[C@]3(C)[C@H](CC[C@@H]4[C@@]5(C)CCC(=O)C(C)(C)[C@@H]5CC[C@]43C)[C@@H]12 | 85.3% (inactive)
3 | COc1ccc(-c2nc3sccn3c2/C=C/C(=O)c2ccc3c(c2)OCO3)cc1 | 41.4% (inactive)
4 | CC(=O)O[C@@H]1C2CCC3C(CC[C@@]4(C)C3CC[C@@H]4C(C)N(C)C)[C@@]2(C)CC[C@@H]1NC(=O)C=C(C)C (stereo not given in full) | -34.5% (active)
5 | O=C(/C(=C\c1ccc([N+](=O)[O-])cc1)S(=O)Cc1ccc(F)cc1)c1ccc(F)cc1 (stereo not given) | 8.47% (active)
6 | N#CC1C(C#N)C2c3ccccc3C=CN2C1C(=O)c1ccc(Br)cc1 (stereo not given) | 99.9% (inactive)
7 | O=C(CSc1nc2sc3c(c2c(=O)n1-c1ccc(Cl)cc1)CCCC3)Nc1nc(-c2cccc(Br)c2)cs1 | 80.6% (inactive)
8 | C#CCNC(=O)[C@H](Cc1ccccc1)NC(=O)[C@]12CC[C@@H](C(=C)C)[C@@H]1[C@H]1CC[C@@H]3[C@@]4(C)CCC(=O)C(C)(C)[C@@H]4CC[C@@]3(C)[C@]1(C)CC2 | 42% (inactive)
9 | O=c1c2c(c(=O)n1O)c1c3ccc[nH]c3nc1c1nc3[nH]cccc3c12 | 32.2% (inactive)
10 | NC(=S)N1N=C(c2ccccc2)CC1c1cn(-c2ccccc2)nc1-c1ccc(OCc2ccccc2)cc1 (stereo not given) | 109% (inactive)
11 | CCN(CC)c1ccc(C(=O)c2ccccc2)cc1 | 86.2% (inactive)
12 | O=C(N/N=C/c1ccc(Oc2ccccc2)cc1)c1cnn2c1NC(c1ccccc1)C2 (stereo not given) | 31% (inactive)
13 | COc1ccc(C(=O)c2cc(OC)c(OC)c(OC)c2)cc1O | 7.02% (active)
14 | O=C(C[n+]1cccc2ccccc21)c1ccc(O)c(O)c1 | 7.71% (active)
15 | Cc1ccc(NS(=O)(=O)c2ccc(-c3cnc(C4CC4)o3)cc2)cc1C(F)(F)F | 28.6% (inactive)
16 | CCOC(=O)Oc1c(OC)cc(C(=O)c2ccc(OC)c(O)c2OC)cc1OC | 28% (inactive)
17 | COc1ccc(CNCCN2C(=O)c3ccc4c5c(ccc(c35)C2=O)C(=O)N(CCNCc2ccc(OC)c(OC)c2OC)C4=O)c(OC)c1OC | -23.2% (active)
18 | C[C@H](c1nc2ccc(N)cc2[nH]1)[C@H]1CC[C@H]2[C@@H]3CCC4=CC(=O)CC[C@]4(C)[C@H]3CC[C@]12C | 44.4% (inactive)
19 | O=C(O)c1ccc(NCc2cn(-c3ccc(C(F)(F)F)cc3)nc2-c2ccc(C(=O)O)cc2)cc1 | 97.3% (inactive)
20 | CCOC(=O)CC1CSC(N/N=C/c2ccc(-n3cccn3)cc2)=N1 (stereo not given) | 98.3% (inactive)

Row | SMILES | growth
21 | Cc1nn(-c2ccccc2)c(Oc2c(Cl)cccc2Cl)c1/C=N/N=c1\sc2ccccc2n1C | 16.6% (inactive)
22 | CNCCn1c(=O)c2cc(OC)c(OC)cc2c2ccc3cc4c(cc3c21)OCO4 | -22.4% (active)
23 | Cc1cc2cc3ccc(N(C)C)cc3nc2cc1N | -2.93% (active)
24 | C/C(=N\NC(=O)CSc1nc2ccccc2c(=O)n1CCc1ccc(S(N)(=O)=O)cc1)c1ccccn1 | 22.8% (inactive)
25 | CC(=O)Nc1ccc(-n2cnc3cc(-c4ccc(OCCN5CCCCC5)cc4)ccc32)cc1 | -9.89% (active)
26 | COc1c(Cl)c2c(c(OC)c1OC)-c1ccc(SC)c(=O)cc1[C@@H](NC(=O)OCC(F)(F)F)CC2 | -0.191% (active)
27 | O=S(=O)(NCCNc1nccc(-c2c(-c3cccc(O)c3)nc3occn23)n1)c1ccccc1 | 75.7% (inactive)
28 | NC(=NCCCOc1ccc(F)cc1)Nc1ccc(I)cc1 | 58% (inactive)
29 | COc1cc(C=O)ccc1OC1OC(COC(C)=O)C(OC(C)=O)C(OC(C)=O)C1OC(C)=O (stereo not given) | 60.7% (inactive)
30 | N#Cc1c(NCc2ccccc2I)sc2c1CCCCC2 | 93.8% (inactive)
31 | COc1ccc(C(=O)c2nc3ccccc3n2CC(=O)c2ccc(F)cc2)cc1 | 41.8% (inactive)
32 | COc1cc(C2=NN(C(C)=O)C(c3cc(OC)c(OC)c(OC)c3)C2)ccc1O (stereo not given) | 15.6% (inactive)
33 | COc1cc(/C=N/NC(=O)c2cnn3c2NC(c2ccccc2)C3)ccc1Oc1ccccc1 (stereo not given) | 18% (inactive)
34 | NC(=NCc1ccccc1)C(N=Nc1ccccc1)C(=O)NCc1ccccc1 (stereo not given) | 19.1% (inactive)
35 | CC(=O)CCC(=O)OCc1cc(=O)c(O)co1 | 86.4% (inactive)
36 | COc1cccc(-c2nc3occn3c2-c2ccnc(NCCCNS(=O)(=O)c3ccc(C(F)(F)F)cc3)n2)c1 | 97.2% (inactive)
37 | N#CC(C#N)=Cc1cc2ccccc2nc1Oc1ccc(C(F)(F)F)cc1 | 30.8% (inactive)
38 | CNC(=O)c1cccc(Cn2nc(C)c(NC(=O)c3ccc(COc4ccc(C(F)(F)F)cc4C)cc3)c2C)c1 | 23.3% (inactive)
39 | N#Cc1c(NC(=O)NCc2ccccc2)sc2c1CCCC2 | 23.3% (inactive)
40 | CCOC(=O)c1nc2c3ccccc3ccn2c1C(=O)OCC | 103% (inactive)
